{"source": "PubChem BioAssay AID1159580", "about": "(chemical genetic matrix, 2015)", "assay": "chemical genetic growth profiling, strain panel (AID 1159580);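 note: tested at 20 µM; growth read once vehicle control cultures reached saturation at 30 °C; 1 = growth at the plate median or of vehicle wells; lower values mean less growth of the strain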", "conditions": "S. cerevisiae deletion strains, growth OD", "note": "Several values for one entry are separate records, joined by “and”; a condition that tells them apart may be missing. Identical values can stand only once. About 2,000 (36%) of roughly 5,500 compounds were called active. Inconclusive results (about 18%) are left out. Cut-off read from the data, not from the text of the source: active = normalized growth mostly below about 0.91 (no sharp cut-off); inconclusive = no clear call, values can overlap the other calls; inactive = mostly above about 0.92. This is one part of the list."}
{"smiles": "CC(C)=CCCC(C)[C@@H]1CC[C@]2(C)C3=C(CC[C@@]12C)C1(C)CC[C@H](O)C(C)(C)C1CC3", "note": "(stereo partly drawn)", "values": [{"measurement": "normalized growth", "setting": "locus YAL021C, strain ccr4, stronger effect = lower value", "value": "1.04 (inactive)"}, {"measurement": "normalized growth", "setting": "locus YAL026C, strain drs2, stronger effect = lower value", "value": "1.04 (inactive)"}, {"measurement": "normalized growth", "setting": "locus YAL030W, strain snc1, stronger effect = lower value", "value": "1.07 [resistant] (active)"}, {"measurement": "normalized growth", "setting": "locus YBL061C, strain skt5, stronger effect = lower value", "value": "1.08 (inactive)"}, {"measurement": "normalized growth", "setting": "locus YBR009C, strain hhf1, stronger effect = lower value", "value": "1.01 (inactive)"}, {"measurement": "normalized growth", "setting": "locus YBR021W, strain FUR4, stronger effect = lower value", "value": "0.941 (inactive)"}, {"measurement": "normalized growth", "setting": "locus YBR023C, strain chs3, stronger effect = lower value", "value": "1.08 (inactive)"}, {"measurement": "normalized growth", "setting": "locus YBR171W, strain sec66, stronger effect = lower value", "value": "1.06 (inactive)"}, {"measurement": "normalized growth", "setting": "locus YBR229C, strain ROT2, stronger effect = lower value", "value": "1.08 (inactive)"}, {"measurement": "normalized growth", "setting": "locus YBR231C, strain swc5, stronger effect = lower value", "value": "1.09 [resistant] (active)"}, {"measurement": "normalized growth", "setting": "locus YBR279W, strain paf1, stronger effect = lower value", "value": "1.07 [resistant] (active)"}, {"measurement": "normalized growth", "setting": "locus YCL011C, strain gbp2, stronger effect = lower value", "value": "1.07 (inactive)"}, {"measurement": "normalized growth", "setting": "locus YCL016C, strain dcc1, stronger effect = lower value", "value": "1.03 (inactive)"}, {"measurement": "normalized growth", "setting": "locus YCL029C, strain bik1, stronger effect = lower value", "value": "1 (inactive)"}, {"measurement": "normalized growth", "setting": "locus YCL061C, strain MRC1, stronger effect = lower value", "value": "1.06 (inactive)"}, {"measurement": "normalized growth", "setting": "locus YCL069W, strain vba3, stronger effect = lower value", "value": "1.07 (inactive)"}, {"measurement": "normalized growth", "setting": "locus YCR088W, strain abp1, stronger effect = lower value", "value": "1.08 [resistant] (active)"}, {"measurement": "normalized growth", "setting": "locus YDL005C, strain med2, stronger effect = lower value", "value": "1.04 (inactive)"}, {"measurement": "normalized growth", "setting": "locus YDL035C, strain GPR1, stronger effect = lower value", "value": "0.886 (inactive)"}, {"measurement": "normalized growth", "setting": "locus YDL040C, strain nat1, stronger effect = lower value", "value": "1.08 [resistant] (active)"}, {"measurement": "normalized growth", "setting": "locus YDL074C, strain BRE1, stronger effect = lower value", "value": "1.34 [resistant] (active)"}, {"measurement": "normalized growth", "setting": "locus YDL101C, strain DUN1, stronger effect = lower value", "value": "1.02 (inactive)"}, {"measurement": "normalized growth", "setting": "locus YDL185W, strain tfp1, stronger effect = lower value", "value": "1.01 (inactive)"}, {"measurement": "normalized growth", "setting": "locus YDL192W, strain arf1, stronger effect = lower value", "value": "1.02 (inactive)"}, {"measurement": "normalized growth", "setting": "locus YDR001C, strain nth1, stronger effect = lower value", "value": "1.07 (inactive)"}, {"measurement": "normalized growth", "setting": "locus YDR069C, strain doa4, stronger effect = lower value", "value": "1.03 (inactive)"}, {"measurement": "normalized growth", "setting": "locus YDR101C, strain arx1, stronger effect = lower value", "value": "0.967 (inactive)"}, {"measurement": "normalized growth", "setting": "locus YDR137W, strain rgp1, stronger effect = lower value", "value": "0.774 (active)"}, {"measurement": "normalized growth", "setting": "locus YDR159W, strain sac3, stronger effect = lower value", "value": "1.05 (inactive)"}, {"measurement": "normalized growth", "setting": "locus YDR162C, strain NBP2, stronger effect = lower value", "value": "0.913 (inactive)"}, {"measurement": "normalized growth", "setting": "locus YDR195W, strain ref2", "value": "1.13 (inactive)"}, {"measurement": "normalized growth", "setting": "locus YDR297W, strain sur2, stronger effect = lower value", "value": "1.07 (inactive)"}, {"measurement": "normalized growth", "setting": "locus YDR318W, strain mcm21, stronger effect = lower value", "value": "1.01 (inactive)"}, {"measurement": "normalized growth", "setting": "locus YDR334W, strain swr1, stronger effect = lower value", "value": "1.05 (inactive)"}, {"measurement": "normalized growth", "setting": "locus YDR335W, strain msn5, stronger effect = lower value", "value": "1.02 (inactive)"}, {"measurement": "normalized growth", "setting": "locus YDR388W, stronger effect = lower value", "value": "1.03 (inactive)"}, {"measurement": "normalized growth", "setting": "locus YDR392W, strain spt3, stronger effect = lower value", "value": "1.02 (inactive)"}, {"measurement": "normalized growth", "setting": "locus YDR502C, strain sam2, stronger effect = lower value", "value": "0.989 (inactive)"}, {"measurement": "normalized growth", "setting": "locus YEL003W, strain gim4, stronger effect = lower value", "value": "1.02 (inactive)"}, {"measurement": "normalized growth", "setting": "locus YEL037C, strain rad23, stronger effect = lower value", "value": "1.06 (inactive)"}, {"measurement": "normalized growth", "setting": "locus YEL061C, strain CIN8 (second series), stronger effect = lower value", "value": "1.06 (inactive)"}, {"measurement": "normalized growth", "setting": "locus YER015W, strain faa2, stronger effect = lower value", "value": "1.08 [resistant] (active)"}, {"measurement": "normalized growth", "setting": "locus YER016W, strain bim1, stronger effect = lower value", "value": "1.07 (inactive)"}, {"measurement": "normalized growth", "setting": "locus YER110C, stronger effect = lower value", "value": "1.05 (inactive)"}, {"measurement": "normalized growth", "setting": "locus YER111C, strain swi4, stronger effect = lower value", "value": "1.08 (inactive)"}, {"measurement": "normalized growth", "setting": "locus YER155C, strain BEM2 (second series), stronger effect = lower value", "value": "1.09 (inactive)"}, {"measurement": "normalized growth", "setting": "locus YER155C, strain BEM2, stronger effect = lower value", "value": "1.1 [resistant] (active)"}, {"measurement": "normalized growth", "setting": "locus YER167W, strain BCK2, stronger effect = lower value", "value": "1.08 (inactive)"}, {"measurement": "normalized growth", "setting": "locus YFR010W, strain ubp6, stronger effect = lower value", "value": "1 (inactive)"}, {"measurement": "normalized growth", "setting": "locus YGL078C, strain dbp3, stronger effect = lower value", "value": "0.889 (active)"}, {"measurement": "normalized growth", "setting": "locus YGL086W, strain mad1, stronger effect = lower value", "value": "1 (inactive)"}, {"measurement": "normalized growth", "setting": "locus YGL167C, strain pmr1, stronger effect = lower value", "value": "1.08 (inactive)"}, {"measurement": "normalized growth", "setting": "locus YGL173C, strain kem1, stronger effect = lower value", "value": "1.02 (inactive)"}, {"measurement": "normalized growth", "setting": "locus YGL227W, strain vid30, stronger effect = lower value", "value": "1.07 (inactive)"}, {"measurement": "normalized growth", "setting": "locus YGL240W, strain doc1, stronger effect = lower value", "value": "1.02 (inactive)"}, {"measurement": "normalized growth", "setting": "locus YGL248W, strain PDE1, stronger effect = lower value", "value": "1.01 (inactive)"}, {"measurement": "normalized growth", "setting": "locus YGL253W, strain hxk2, stronger effect = lower value", "value": "1.04 (inactive)"}, {"measurement": "normalized growth", "setting": "locus YGR078C, strain PAC10, stronger effect = lower value", "value": "1.13 (inactive)"}, {"measurement": "normalized growth", "setting": "locus YGR135W, strain pre9, stronger effect = lower value", "value": "0.996 (inactive)"}, {"measurement": "normalized growth", "setting": "locus YGR252W, strain gcn5, stronger effect = lower value", "value": "0.985 (inactive)"}, {"measurement": "normalized growth", "setting": "locus YHR013C, strain ard1, stronger effect = lower value", "value": "1.15 (inactive)"}, {"measurement": "normalized growth", "setting": "locus YHR027C, strain rpn1, stronger effect = lower value", "value": "1.06 (inactive)"}, {"measurement": "normalized growth", "setting": "locus YHR030C, strain SLT2, stronger effect = lower value", "value": "1.1 [resistant] (active) and 0.945 (inactive)"}, {"measurement": "normalized growth", "setting": "locus YHR079C, strain IRE1 (second series), stronger effect = lower value", "value": "1.05 (inactive)"}, {"measurement": "normalized growth", "setting": "locus YHR079C, strain IRE1, stronger effect = lower value", "value": "0.877 (inactive)"}, {"measurement": "normalized growth", "setting": "locus YHR094C, strain hxt1, stronger effect = lower value", "value": "1.07 (inactive)"}, {"measurement": "normalized growth", "setting": "locus YHR129C, strain ARP1, stronger effect = lower value", "value": "1.06 (inactive)"}, {"measurement": "normalized growth", "setting": "locus YHR142W, strain chs7, stronger effect = lower value", "value": "1.03 (inactive)"}, {"measurement": "normalized growth", "setting": "locus YHR200W, strain rpn10, stronger effect = lower value", "value": "1.01 (inactive)"}, {"measurement": "normalized growth", "setting": "locus YIL066C, strain RNR3, stronger effect = lower value", "value": "1.03 (inactive)"}, {"measurement": "normalized growth", "setting": "locus YIL073C, strain SPO22, stronger effect = lower value", "value": "1.43 [resistant] (active)"}, {"measurement": "normalized growth", "setting": "locus YIL125W, strain kgd1, stronger effect = lower value", "value": "1.01 (inactive)"}, {"measurement": "normalized growth", "setting": "locus YIR030C, strain dcg1, stronger effect = lower value", "value": "1.06 (inactive)"}, {"measurement": "normalized growth", "setting": "locus YJL092W, strain hpr5, stronger effect = lower value", "value": "1.08 (inactive)"}, {"measurement": "normalized growth", "setting": "locus YJL095W, strain BCK1 (second series), stronger effect = lower value", "value": "1.08 [resistant] (active)"}, {"measurement": "normalized growth", "setting": "locus YJL095W, strain BCK1, stronger effect = lower value", "value": "1.14 (inactive) and 0.943 (inactive)"}, {"measurement": "normalized growth", "setting": "locus YJL115W, strain asf1, stronger effect = lower value", "value": "1.06 (inactive)"}, {"measurement": "normalized growth", "setting": "locus YJL129C, strain trk1, stronger effect = lower value", "value": "1.08 (inactive)"}, {"measurement": "normalized growth", "setting": "locus YJL134W, strain LCB3, stronger effect = lower value", "value": "1.07 [resistant] (active)"}, {"measurement": "normalized growth", "setting": "locus YJL154C, strain vps35, stronger effect = lower value", "value": "1.08 (inactive)"}, {"measurement": "normalized growth", "setting": "locus YJL164C, strain tpk1, stronger effect = lower value", "value": "1.02 (inactive)"}, {"measurement": "normalized growth", "setting": "locus YJL166W, strain qcr8, stronger effect = lower value", "value": "1.03 (inactive)"}, {"measurement": "normalized growth", "setting": "locus YJL168C, strain set2, stronger effect = lower value", "value": "1.1 [resistant] (active)"}]}
